Consider one sequence from PMC7862700, “An all-to-all approach to the identification of sequence-specific readers for epigenetic DNA modifications on cytosine”.

Common to all, as to assay: DAPPL (digital affinity profiling via proximity ligation, sequencing); 10 mM Tris-HCl pH 7.5, 50 mM NaCl, 1 mM DTT, 4% glycerol, room temperature, 30 min; GST-TFs on glutathione beads, 16-mer random dsDNA library, 0.1% formaldehyde crosslink after washing; high values mean tight binding
What all share (conditions): protein: recombinant; tags: N-terminal GST; dsDNA, one strand shown

For one experiment, the target named is T1, ELK1 (Homo sapiens, UniProt P19419 1-428).
T1 sequence: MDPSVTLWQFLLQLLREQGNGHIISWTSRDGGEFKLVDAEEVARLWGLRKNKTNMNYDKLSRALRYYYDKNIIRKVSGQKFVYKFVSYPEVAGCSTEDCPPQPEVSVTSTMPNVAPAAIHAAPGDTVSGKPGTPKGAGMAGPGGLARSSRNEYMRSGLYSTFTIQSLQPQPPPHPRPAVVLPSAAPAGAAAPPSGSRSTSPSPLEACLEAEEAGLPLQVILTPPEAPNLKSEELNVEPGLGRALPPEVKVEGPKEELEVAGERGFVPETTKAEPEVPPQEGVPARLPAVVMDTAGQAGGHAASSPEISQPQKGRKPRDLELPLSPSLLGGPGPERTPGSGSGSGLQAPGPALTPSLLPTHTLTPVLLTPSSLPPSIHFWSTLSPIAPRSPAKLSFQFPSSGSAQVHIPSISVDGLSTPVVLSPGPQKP
The method, boiled down:
(§1)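 GST fusions of human transcription factors were expressed in yeast and captured with glutathione beads. Once given DNA barcodes and pooled alongside a tag-only sample, they were incubated for 30 min at room temperature with 200 nmole of a random double-stranded 16-mer DNA library in Tris/NaCl/DTT/glycerol buffer, then washed, crosslinked (0.1% formaldehyde), proximity-ligated, PCR-amplified and sequenced on an Illumina NextSeq500. The binding signal of each hexamer is its read frequency for a factor divided by its frequency for the tag-only sample.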

The target of the next experiment is T2, GABPA (Homo sapiens, UniProt Q06546 1-454).
T2 sequence: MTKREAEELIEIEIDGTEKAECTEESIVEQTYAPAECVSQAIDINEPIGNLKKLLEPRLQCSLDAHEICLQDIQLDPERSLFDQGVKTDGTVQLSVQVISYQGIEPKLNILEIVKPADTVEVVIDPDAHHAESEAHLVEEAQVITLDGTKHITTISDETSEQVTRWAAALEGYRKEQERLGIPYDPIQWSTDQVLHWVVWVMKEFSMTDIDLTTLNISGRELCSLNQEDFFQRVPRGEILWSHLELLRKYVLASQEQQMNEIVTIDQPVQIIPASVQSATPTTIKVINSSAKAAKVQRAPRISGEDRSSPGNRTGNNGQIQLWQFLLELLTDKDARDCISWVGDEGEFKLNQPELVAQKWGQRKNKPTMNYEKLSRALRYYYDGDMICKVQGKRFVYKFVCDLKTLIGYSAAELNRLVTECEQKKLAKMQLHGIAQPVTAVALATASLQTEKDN
The method, boiled down: as §1

Another experiment has as its target ELF1 (Homo sapiens, UniProt P32519 1-619). An outline of the steps: as §1
A further experiment concerns the target T3, EHF (Homo sapiens, UniProt Q9NZC4 1-300).
T3 sequence: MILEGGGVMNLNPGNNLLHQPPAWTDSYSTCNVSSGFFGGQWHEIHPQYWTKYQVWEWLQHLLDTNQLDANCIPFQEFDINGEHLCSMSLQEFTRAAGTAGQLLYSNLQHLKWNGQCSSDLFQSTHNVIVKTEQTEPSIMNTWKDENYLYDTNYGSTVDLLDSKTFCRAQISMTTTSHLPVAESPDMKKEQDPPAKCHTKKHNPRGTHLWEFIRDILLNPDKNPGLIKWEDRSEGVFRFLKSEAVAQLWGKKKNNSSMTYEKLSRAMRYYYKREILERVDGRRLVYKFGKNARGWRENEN
An outline of the steps:
as §1

In another experiment the target is SPIB (Homo sapiens, UniProt Q01892 1-262). The method, boiled down:
as §1

A further experiment concerns the target T4, FEV (Homo sapiens, UniProt Q99581 1-238).
T4 sequence: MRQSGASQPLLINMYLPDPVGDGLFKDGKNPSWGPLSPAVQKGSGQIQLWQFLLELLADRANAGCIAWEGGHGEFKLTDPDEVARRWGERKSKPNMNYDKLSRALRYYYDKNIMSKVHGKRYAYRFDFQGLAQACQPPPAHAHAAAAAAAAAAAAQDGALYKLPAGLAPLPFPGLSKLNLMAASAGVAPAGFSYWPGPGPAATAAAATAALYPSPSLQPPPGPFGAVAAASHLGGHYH
The method, boiled down:
as §1

In a further experiment the target is ETV5 (Homo sapiens, UniProt P41161 1-510). The method, boiled down: as §1
For another experiment, the target named is ELF4 (Homo sapiens, UniProt Q99607 1-663). An outline of the steps: as §1
The target in another experiment is T5, ETV2 (Homo sapiens, UniProt O00321 1-342).
T5 sequence: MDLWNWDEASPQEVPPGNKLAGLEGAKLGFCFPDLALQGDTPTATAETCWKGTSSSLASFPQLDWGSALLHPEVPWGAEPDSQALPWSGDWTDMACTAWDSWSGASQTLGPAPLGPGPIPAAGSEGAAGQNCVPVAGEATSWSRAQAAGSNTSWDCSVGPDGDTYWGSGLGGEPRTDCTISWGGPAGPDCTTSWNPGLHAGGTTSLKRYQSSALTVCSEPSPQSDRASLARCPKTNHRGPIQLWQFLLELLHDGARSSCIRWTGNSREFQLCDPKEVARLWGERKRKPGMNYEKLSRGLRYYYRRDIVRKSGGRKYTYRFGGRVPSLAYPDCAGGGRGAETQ
An outline of the steps: as §1

The next experiment has as its target T6, ELF3 (Homo sapiens, UniProt P78545 1-371).
T6 sequence: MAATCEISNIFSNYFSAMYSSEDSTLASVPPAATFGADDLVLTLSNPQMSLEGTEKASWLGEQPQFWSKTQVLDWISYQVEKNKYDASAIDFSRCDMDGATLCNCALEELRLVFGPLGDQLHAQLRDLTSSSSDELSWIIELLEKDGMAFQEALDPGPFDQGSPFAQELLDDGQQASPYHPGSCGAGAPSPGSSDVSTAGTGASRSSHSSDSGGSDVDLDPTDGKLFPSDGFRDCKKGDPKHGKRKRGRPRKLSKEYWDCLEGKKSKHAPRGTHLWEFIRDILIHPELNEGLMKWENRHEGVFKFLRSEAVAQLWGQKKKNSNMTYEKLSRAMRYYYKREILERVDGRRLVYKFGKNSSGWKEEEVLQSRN
An outline of the steps:
as §1

The next experiment concerns the target ETV1 (Homo sapiens, UniProt P50549 1-477). An outline of the steps: as §1
A further experiment addresses T7, ERF (Homo sapiens, UniProt P50548 1-548).
T7 sequence: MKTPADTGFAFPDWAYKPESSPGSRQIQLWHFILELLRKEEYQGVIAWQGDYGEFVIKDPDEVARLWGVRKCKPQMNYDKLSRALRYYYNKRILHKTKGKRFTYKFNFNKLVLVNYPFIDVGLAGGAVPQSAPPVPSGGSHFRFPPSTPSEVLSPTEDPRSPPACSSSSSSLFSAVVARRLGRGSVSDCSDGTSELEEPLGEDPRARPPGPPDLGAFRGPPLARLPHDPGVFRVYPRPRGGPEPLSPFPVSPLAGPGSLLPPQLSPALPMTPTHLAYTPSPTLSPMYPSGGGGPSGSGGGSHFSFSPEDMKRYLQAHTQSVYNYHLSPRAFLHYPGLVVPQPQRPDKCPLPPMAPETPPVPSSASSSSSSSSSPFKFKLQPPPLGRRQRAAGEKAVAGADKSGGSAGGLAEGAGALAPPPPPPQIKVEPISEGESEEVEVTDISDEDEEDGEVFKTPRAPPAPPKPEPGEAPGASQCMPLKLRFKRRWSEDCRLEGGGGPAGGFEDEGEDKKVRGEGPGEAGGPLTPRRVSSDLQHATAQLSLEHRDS
The method, boiled down:
as §1

The next experiment has as its target T8, ETS2 (Homo sapiens, UniProt P15036 1-469).
T8 sequence: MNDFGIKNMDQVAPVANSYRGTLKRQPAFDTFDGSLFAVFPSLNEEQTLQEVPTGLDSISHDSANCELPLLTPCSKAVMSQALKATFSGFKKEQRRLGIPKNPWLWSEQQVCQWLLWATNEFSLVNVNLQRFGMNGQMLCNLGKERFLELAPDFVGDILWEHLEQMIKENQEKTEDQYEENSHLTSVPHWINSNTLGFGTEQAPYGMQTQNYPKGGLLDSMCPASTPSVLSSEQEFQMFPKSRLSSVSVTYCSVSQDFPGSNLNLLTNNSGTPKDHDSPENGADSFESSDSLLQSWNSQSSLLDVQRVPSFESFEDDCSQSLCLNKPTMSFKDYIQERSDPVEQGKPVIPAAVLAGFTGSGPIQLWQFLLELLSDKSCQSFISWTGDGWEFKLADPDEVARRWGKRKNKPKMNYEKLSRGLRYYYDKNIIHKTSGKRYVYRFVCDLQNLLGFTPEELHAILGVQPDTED
An outline of the steps: as §1

A further experiment addresses T9, SPDEF (Homo sapiens, UniProt O95238 1-335).
T9 sequence: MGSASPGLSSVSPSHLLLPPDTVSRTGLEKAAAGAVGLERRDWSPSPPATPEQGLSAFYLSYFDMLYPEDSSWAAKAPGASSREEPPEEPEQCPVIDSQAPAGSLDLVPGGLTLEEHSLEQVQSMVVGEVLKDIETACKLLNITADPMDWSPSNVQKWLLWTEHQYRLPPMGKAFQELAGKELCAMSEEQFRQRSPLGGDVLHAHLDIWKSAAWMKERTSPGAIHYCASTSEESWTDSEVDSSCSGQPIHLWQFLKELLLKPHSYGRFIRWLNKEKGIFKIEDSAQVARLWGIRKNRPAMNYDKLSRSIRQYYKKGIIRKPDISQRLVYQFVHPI
The method, boiled down:
as §1

The target of another experiment is T10, ETV3 (Homo sapiens, UniProt P41162-2 1-143).
T10 sequence: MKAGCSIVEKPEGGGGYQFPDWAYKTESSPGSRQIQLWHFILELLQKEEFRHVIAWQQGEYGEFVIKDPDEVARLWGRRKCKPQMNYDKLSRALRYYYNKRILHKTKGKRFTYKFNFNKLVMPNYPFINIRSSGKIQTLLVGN
An outline of the steps:
as §1

Chain of SPIB (Q01892 whole entry): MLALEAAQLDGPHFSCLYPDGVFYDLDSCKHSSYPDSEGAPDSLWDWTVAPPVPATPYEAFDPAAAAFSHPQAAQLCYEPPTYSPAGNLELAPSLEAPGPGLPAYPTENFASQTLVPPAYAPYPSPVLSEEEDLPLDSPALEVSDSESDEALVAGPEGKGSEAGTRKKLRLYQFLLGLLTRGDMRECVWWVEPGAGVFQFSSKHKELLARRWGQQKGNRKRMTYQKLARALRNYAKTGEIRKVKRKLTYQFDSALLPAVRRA
Chain of ETV5 (P41161 whole entry): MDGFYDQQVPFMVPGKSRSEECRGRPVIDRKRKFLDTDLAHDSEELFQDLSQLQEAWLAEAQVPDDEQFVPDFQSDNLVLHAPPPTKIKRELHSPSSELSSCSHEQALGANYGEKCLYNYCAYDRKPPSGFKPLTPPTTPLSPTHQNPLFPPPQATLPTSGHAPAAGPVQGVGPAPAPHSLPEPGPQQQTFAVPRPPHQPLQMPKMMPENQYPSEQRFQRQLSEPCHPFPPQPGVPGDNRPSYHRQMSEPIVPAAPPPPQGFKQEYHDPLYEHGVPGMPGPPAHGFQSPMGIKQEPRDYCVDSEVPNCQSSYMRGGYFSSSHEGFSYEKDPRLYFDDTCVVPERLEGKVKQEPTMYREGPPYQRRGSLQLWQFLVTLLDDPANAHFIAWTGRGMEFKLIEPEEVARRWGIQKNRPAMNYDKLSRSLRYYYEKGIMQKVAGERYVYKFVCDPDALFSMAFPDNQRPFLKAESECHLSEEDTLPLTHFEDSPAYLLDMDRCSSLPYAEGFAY
Chain of ETV1 (P50549 whole entry): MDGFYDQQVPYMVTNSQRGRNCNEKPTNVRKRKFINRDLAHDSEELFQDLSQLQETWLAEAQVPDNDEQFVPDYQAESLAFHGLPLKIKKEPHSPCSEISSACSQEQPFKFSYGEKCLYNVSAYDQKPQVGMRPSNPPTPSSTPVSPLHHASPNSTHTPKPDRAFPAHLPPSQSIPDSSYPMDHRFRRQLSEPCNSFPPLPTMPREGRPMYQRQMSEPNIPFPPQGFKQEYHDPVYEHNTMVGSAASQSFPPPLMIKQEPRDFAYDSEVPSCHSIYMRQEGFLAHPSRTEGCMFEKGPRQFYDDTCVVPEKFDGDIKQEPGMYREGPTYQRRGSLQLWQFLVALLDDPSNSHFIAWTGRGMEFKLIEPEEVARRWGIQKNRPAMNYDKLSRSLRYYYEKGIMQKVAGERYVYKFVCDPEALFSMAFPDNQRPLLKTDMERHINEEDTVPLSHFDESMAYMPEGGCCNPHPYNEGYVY
Chain of ELF4 (Q99607 whole entry): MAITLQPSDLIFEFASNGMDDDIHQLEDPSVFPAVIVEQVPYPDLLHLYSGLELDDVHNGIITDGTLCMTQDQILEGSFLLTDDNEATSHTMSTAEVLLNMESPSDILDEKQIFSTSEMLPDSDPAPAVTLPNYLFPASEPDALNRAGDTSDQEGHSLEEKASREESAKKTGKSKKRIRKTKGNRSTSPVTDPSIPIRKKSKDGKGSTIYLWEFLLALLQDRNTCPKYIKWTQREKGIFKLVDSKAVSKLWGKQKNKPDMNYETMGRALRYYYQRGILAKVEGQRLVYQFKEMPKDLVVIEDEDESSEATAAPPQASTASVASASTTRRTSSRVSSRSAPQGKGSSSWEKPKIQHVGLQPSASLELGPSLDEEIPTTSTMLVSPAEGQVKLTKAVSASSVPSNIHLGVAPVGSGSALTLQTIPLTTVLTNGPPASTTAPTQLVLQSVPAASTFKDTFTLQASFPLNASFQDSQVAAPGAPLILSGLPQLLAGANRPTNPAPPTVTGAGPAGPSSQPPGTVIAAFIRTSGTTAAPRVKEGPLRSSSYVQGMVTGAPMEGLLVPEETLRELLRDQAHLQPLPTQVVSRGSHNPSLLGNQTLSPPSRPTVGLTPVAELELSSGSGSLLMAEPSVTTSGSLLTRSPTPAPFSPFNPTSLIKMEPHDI
Chain of ELF1 (P32519 whole entry): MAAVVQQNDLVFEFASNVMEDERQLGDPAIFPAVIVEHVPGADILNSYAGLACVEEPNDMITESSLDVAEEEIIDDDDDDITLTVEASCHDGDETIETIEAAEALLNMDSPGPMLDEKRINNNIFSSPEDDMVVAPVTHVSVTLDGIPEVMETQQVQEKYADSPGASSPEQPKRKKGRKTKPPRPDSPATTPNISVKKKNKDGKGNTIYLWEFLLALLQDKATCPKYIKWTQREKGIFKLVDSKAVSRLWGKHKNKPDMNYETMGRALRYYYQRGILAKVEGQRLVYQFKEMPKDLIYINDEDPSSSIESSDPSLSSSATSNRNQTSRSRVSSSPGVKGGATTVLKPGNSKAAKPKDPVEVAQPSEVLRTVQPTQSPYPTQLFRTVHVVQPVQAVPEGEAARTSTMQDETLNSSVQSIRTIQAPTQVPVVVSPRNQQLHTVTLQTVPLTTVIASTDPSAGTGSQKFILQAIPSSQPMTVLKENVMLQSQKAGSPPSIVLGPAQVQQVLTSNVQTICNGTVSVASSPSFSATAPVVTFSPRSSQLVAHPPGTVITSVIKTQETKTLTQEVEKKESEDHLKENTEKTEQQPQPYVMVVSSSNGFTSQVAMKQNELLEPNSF

For the sequence ATAGCC, the binding signal in the experiment with ELK1 was 1.08 fold enrichment (6-mer frequency, TF over GST control); in the experiment with GABPA it was 1.11 fold enrichment (6-mer frequency, TF over GST control); with ELF1 it was 1.05 fold enrichment (6-mer frequency, TF over GST control); with EHF, 1.1 fold enrichment (6-mer frequency, TF over GST control); with SPIB, 1.04 fold enrichment (6-mer frequency, TF over GST control); in the experiment with FEV it was 1.1 fold enrichment (6-mer frequency, TF over GST control). Also, the binding signal in the experiment with ETV5 was 1.1 fold enrichment (6-mer frequency, TF over GST control); in the experiment with ELF4, 1.1 fold enrichment (6-mer frequency, TF over GST control); with ETV2 it was 1 fold enrichment (6-mer frequency, TF over GST control); with ELF3, 1.15 fold enrichment (6-mer frequency, TF over GST control); with ETV1 it was 1.03 fold enrichment (6-mer frequency, TF over GST control); with ERF it was 1.1 fold enrichment (6-mer frequency, TF over GST control). For the same sequence, the binding signal is 1.07 fold enrichment (6-mer frequency, TF over GST control) with ETS2; 1.08 fold enrichment (6-mer frequency, TF over GST control) with SPDEF; 1.06 fold enrichment (6-mer frequency, TF over GST control) with ETV3.
